Results taken from PubChem BioAssay (NCATS).
“And” between values parts separate entries of the source, which are not always exact repeats. Identical values can stand only once. Inconclusive results are not listed. Values without a mark were called inactive. The call rests on the fitted dose curve; in most records, active means well fitted curve in the direction sought with a large enough effect in the signal ratio, with a control signal flat; inconclusive means small, poorly fitted or top-dose-only effect, or a change in a side signal; inactive means no such curve, though single readings can be large or run the other way; the % refers to the signal ratio.

Molecular target: Glucocorticoid receptor (Homo sapiens) (UniProt P04150)
Experiment: qHTS assay for small molecule agonists of glucocorticoid receptor signaling (AID 588532)
Settings: HeLa MMTV-bla, beta-lactamase ratio, agonist, 18 h; active compounds read high; percent of dexamethasone control, DMSO zero
Description: NIH Chemical Genomics Center [NCGC] U.S. Environmental Protection Agency [EPA] National Institutes of Environmental Health Sciences [NIEHS] National Toxicology Program [NTP] NCGC Assay Overview The Glucocorticoid receptor (GR), a nuclear receptor subfamily member and its natural ligands includes […] etc. The GR is a validated drug target for inflammation. GR ligands such as dexamethasone are clinically available as anti-inflammatory drugs. Glucocorticoids implicate role in carbohydrate, protein and lipid metabolisms and programmed cell death. They are also a component of many chemotherapy regimens for the treatment of leukemias, lymphomas, and myelomas because of their role in the induction of apoptosis.
NCGC Assay Protocol Summary Using a beta-lactamase reporter-gene under control of glucocorticoid response element (GRE), a cell-based assay [CellSensor MMTV-bla HeLa cell line assay developed by Invitrogen] was used to measure GR ligands signaling. CellSensor MMTV-bla HeLa cells were used with assay medium containing 1% charcoal/dextran treated FBS, 0.1 mM NEAA, 1 mM sodium pyruvate and 25mM HEPES. The assay was performed in clear bottom black Greiner 1536-well plates. Dexamethasone and Mifepristine were used in the screen as agonist and antagonist positive controls respectively. Library compounds were measured for their ability to stimulate the reporter gene activity. Compounds were screened in a titration series in 1536-well format. The fluorescence intensity (405 nm excitation, 460/530 nm emission) was measured using an EnVision plate reader. Data was normalized relative to Dexamethasone control (0.1 uM, 100%), and DMSO only wells (basal, 0%). Concentration-response titration points for each compound were fitted to the Hill equation yielding concentrations of half-maximal stimulation (EC50) and maximal response (efficacy) values. qHTS protocol for GR beta-lactamase assay in agonist mode [Step] [Parameter] [Value] [Description] 1. Reagent; 6 uL; 1500 cells/well 2. Incubation; 37 C for 3-5 hrs 3. Compounds; 23 nL; 0.59 nM to 92 uM 4. Controls (Dexamethasone); 23 nL, - One column with dose response, start 4.6uM, 1:3 dilutions in duplicates - Final concentrations of 0.1 uM and 2 nM in two columns 5. Incubation; 37 C for 18 hrs 6. Detection reagent; 1 uL of CCF4-dye 7. Incubation; RT for 2 hrs 8. Detection; Fluorescence; Envision plate reader

Chain of Glucocorticoid receptor (Homo sapiens) (P04150 whole entry, looked up): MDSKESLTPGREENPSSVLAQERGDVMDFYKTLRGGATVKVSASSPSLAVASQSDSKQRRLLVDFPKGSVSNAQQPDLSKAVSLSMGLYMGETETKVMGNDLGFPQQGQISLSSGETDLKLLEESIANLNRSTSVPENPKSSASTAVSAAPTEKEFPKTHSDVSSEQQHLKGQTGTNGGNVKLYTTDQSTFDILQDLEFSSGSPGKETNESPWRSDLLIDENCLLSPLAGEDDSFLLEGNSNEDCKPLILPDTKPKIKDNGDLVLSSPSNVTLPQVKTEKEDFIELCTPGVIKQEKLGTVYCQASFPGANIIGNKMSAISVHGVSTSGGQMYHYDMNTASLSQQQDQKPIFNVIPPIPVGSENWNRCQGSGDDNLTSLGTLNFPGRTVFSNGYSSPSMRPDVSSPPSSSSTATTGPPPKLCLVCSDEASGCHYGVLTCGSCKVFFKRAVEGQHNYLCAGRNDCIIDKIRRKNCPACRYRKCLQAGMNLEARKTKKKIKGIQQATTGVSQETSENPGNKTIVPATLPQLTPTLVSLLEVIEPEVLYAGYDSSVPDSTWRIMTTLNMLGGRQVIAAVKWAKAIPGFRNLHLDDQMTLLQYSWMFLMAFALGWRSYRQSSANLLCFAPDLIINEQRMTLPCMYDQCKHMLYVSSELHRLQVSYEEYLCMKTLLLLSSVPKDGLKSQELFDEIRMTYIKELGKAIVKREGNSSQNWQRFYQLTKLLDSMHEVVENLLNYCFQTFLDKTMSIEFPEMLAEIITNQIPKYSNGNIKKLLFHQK

Structure (SMILES)	activation
NCCNCCNCCN	21.8%
Oc1cccc(O)c1	1.81%
Nc1ccc(S(=O)(=O)Nc2nccs2)cc1	-6.26%
O=C1O[C@H]([C@@H](O)CO)C(O)=C1O	1.61% and 16.4%
CCCCOC(=O)c1ccc(O)cc1	-4.25% and 1.71%
CNC(=O)Oc1ccc2c(c1)[C@]1(C)CCN(C)[C@@H]1N2C	-3.85%
COC(=O)C1=C(C)NC(C)=C(C(=O)OC)C1c1ccccc1[N+](=O)[O-]	-7.74%
Cc1cc(CC(=O)O)n(C)c1C(=O)c1ccc(Cl)cc1	-2.23%
CC(O)COc1ccccc1 (stereo not drawn)	-13.7%
NC(=O)c1ncn([C@@H]2O[C@H](CO)[C@@H](O)[C@H]2O)n1	1.78%
CCCc1c(OCCCCc2nn[nH]n2)ccc(C(C)=O)c1O	-8.74%
Cc1cc2nc3c(=O)[nH]c(=O)nc-3n(C[C@H](O)[C@H](O)[C@H](O)CO)c2cc1C	-14%
CC1=C(/C=C/C(C)=C/C=C/C(C)=C/C(=O)O)C(C)(C)CCC1	3.3% and -6.04%
CCCCC(CC)COC(=O)c1ccccc1O (stereo not drawn)	-10.3%
CC1(C)[C@@H]2CC[C@@]1(C)C(=O)C2	6.36%
CN(C)CCCN1c2ccccc2Sc2ccc(Cl)cc21	7.77%
NC(=O)N/N=C/c1ccc([N+](=O)[O-])o1	-5.85% and -2.6%
NCCNCCNCCNCCN	-3.86% and -5.35%
CC(O)CN(CCN(CC(C)O)CC(C)O)CC(C)O (stereo not drawn)	-7.72%
O=C1c2c(O)cccc2Cc2cccc(O)c21	-1.63%
COc1ccccc1O	0.59% and 4.92% and -0.396%
Cc1cccc(Nc2cc(Cl)nc(SCC(=O)O)n2)c1C	-9.26%
CC12CCC(CC1)C(C)(C)O2	-0.499%
